Test results: PubChem BioAssay (EPA / NIEHS)
Records with an inconclusive call do not appear. Active and inactive are the calls of the source. Rule for the calls, unless noted: active = hit-call score of the fitted dose curve at least 0.9, where 1 is the maximum; inactive = score below 0.9.

Legend:
[1] = ATG_TAL_CIS: Attagene CIS-FACTORIAL HepG2 Assay for human TAL Basal Promoter (AID 2282966); details: HepG2 Attagene cis-factorial TAL promoter reporter; actives raise or lower the signal;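 note: background control endpoint measuring basal TAL promoter reporter mRNA not a specific factor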
How it was run: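 Basal-promoter background-control endpoint from a multiplexed HepG2 reporter panel. Cells were exposed 24 h, then reporter mRNA was read by RT-PCR/CE fluorescence and fitted in both directions relative to DMSO.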

[2] = ATG_TGFb_CIS: Attagene CIS-FACTORIAL HepG2 Assay for human Transforming Growth Factor (TGF) (AID 2282967); details: HepG2 Attagene CIS TGFb reporter, mRNA transcription; actives raise or lower the signal
How it was run: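 Transient MRTU transfection of HepG2 (FuGene 6). Dose 24 h. TriZol RNA, oligo(dT) RT, PCR, 6-FAM primer extension, HpaI cut, CE. Bidirectional fit, DMSO = baseline.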

[3] = target: Nuclear receptor subfamily 1 group I member 3 (Homo sapiens) (UniProt Q14994); assay: ATG_CAR_TRANS: Attagene TRANS-FACTORIAL HepG2 Assay for human Constitutive Androstane Receptor (CAR) (AID 2282969; active = hit-call score of the fitted dose curve at least 0.9, where 1 is the maximum;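 note: activators raise reporter mRNA above DMSO so AC50 marks induction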); details: HepG2 Attagene TRANS-FACTORIAL CAR reporter
Sequence of Nuclear receptor subfamily 1 group I member 3 (Homo sapiens) (Q14994 whole entry, looked up, the tested form may be a part): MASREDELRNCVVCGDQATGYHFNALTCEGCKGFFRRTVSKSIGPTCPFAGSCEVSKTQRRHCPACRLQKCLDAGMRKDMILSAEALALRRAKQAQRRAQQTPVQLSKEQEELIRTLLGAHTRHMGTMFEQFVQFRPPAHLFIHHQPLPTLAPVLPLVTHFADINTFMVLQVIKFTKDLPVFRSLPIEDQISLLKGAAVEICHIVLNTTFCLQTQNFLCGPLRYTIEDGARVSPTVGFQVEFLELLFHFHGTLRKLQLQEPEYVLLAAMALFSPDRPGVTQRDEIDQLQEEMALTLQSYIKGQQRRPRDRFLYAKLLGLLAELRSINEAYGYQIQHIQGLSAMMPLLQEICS
How it was run: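 Transiently transfected HepG2, multiplex TRANS reporters (CAR-Gal4 chimera driving GAL4-UAS reporter). 24 h dosing. Readout: reporter transcript by RT-PCR + capillary electrophoresis, fluorescence intensity; positive direction vs DMSO.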

[4] = target: Steroid hormone receptor ERR1 (Homo sapiens) (UniProt P11474); assay: ATG_ERRa_TRANS: Attagene TRANS-FACTORIAL HepG2 Assay for human Estrogen-Related Receptor alpha (ERRa) (AID 2282971; active = hit-call score of the fitted dose curve at least 0.9, where 1 is the maximum); details: HepG2 Attagene TRANS reporter, ERRa transactivation
Sequence of Steroid hormone receptor ERR1 (Homo sapiens) (P11474 whole entry, looked up, the tested form may be a part): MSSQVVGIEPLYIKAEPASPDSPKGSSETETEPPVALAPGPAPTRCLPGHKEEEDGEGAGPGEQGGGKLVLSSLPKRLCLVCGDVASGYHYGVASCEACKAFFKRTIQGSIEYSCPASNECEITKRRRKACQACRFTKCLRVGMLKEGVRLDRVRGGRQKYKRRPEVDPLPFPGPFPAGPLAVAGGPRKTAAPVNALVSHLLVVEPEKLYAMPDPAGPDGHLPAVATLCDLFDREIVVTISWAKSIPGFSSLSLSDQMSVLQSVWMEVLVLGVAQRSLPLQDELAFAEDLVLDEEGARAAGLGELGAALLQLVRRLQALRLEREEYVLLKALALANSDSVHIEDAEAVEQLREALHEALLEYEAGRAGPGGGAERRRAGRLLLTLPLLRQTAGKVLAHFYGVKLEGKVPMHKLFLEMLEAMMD
How it was run: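 HepG2 cells transiently transfected with GAL4-UAS reporter units and chimeric NR-Gal4 constructs; after 24 hour compound incubation, reporter mRNA quantified by RT-PCR, fluorescent labelling and capillary electrophoresis, gain of signal versus DMSO.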

[5] = target: X-box-binding protein 1 (Homo sapiens) (UniProt P17861); assay: ATG_Xbp1_CIS: Attagene CIS-FACTORIAL HepG2 Assay for human X-box Binding Protein 1 (XBP1) (AID 2282972); details: HepG2 XBP1 cis-element reporter, Attagene multiplex; actives raise or lower the signal
Sequence of X-box-binding protein 1 (Homo sapiens) (P17861 whole entry, looked up): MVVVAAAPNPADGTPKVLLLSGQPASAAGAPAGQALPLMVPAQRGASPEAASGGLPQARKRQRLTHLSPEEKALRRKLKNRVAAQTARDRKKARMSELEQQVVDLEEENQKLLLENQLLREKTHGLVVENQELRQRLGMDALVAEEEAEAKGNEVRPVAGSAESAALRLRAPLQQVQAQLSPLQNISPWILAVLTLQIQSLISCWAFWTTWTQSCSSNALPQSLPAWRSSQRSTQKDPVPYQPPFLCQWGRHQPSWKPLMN
How it was run: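 Reporter transcripts were quantified by RT-PCR with fluorescent primer extension and capillary electrophoresis after 24 h chemical exposure. Cells: transiently transfected HepG2 carrying cis-regulated reporter constructs; data fitted bidirectionally relative to DMSO.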

[6] = ATG_M_19_TRANS: Attagene TRANS-FACTORIAL HepG2 Assay for M19 Transcription Factor (Internal Marker) (AID 2282974; active = hit-call score of the fitted dose curve at least 0.9, where 1 is the maximum); details: HepG2 Attagene TRANS-FACTORIAL M19 internal marker reporter
How it was run: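 Cells: human HepG2, transiently transfected with multiplexed reporter transcription units. Exposure: 24 h. Detection: RT-PCR of reporter mRNA with capillary electrophoresis. Analysis: gain-of-signal vs DMSO.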

[7] = target: Estrogen-related receptor gamma (Homo sapiens) (UniProt P62508); assay: ATG_ERRg_TRANS: Attagene TRANS-FACTORIAL HepG2 Assay for human Estrogen-Related Receptor gamma (ERRg) (AID 2282977; active = hit-call score of the fitted dose curve at least 0.9, where 1 is the maximum;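 note: hits increase reporter signal over DMSO so potencies reflect activators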); details: HepG2 Attagene TRANS reporter, ERRg transactivation
Sequence of Estrogen-related receptor gamma (Homo sapiens) (P62508 whole entry, looked up, the tested form may be a part): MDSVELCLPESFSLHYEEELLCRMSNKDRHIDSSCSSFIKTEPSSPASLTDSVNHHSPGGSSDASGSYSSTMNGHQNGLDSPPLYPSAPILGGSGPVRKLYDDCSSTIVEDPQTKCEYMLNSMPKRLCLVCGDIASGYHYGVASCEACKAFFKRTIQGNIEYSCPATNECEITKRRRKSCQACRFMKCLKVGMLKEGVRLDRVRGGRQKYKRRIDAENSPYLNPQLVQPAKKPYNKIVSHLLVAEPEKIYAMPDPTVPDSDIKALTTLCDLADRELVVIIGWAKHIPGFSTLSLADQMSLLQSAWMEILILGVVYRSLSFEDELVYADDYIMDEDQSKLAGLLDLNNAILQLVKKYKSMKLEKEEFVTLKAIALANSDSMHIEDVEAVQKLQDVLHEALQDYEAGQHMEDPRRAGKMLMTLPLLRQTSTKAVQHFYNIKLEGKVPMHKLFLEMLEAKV
How it was run: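 Exogenous NR-Gal4 chimera activity was assessed in HepG2 cells bearing transfected GAL4-UAS reporters. After 24 h dosing, total RNA underwent RT-PCR, fluorescent primer extension and HpaI digestion before capillary electrophoresis, with gain of signal scored against DMSO.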

[8] = ATG_GAL4_TRANS: Attagene TRANS-FACTORIAL HepG2 Assay for GAL4 (Internal Marker) (AID 2282976; active = hit-call score of the fitted dose curve at least 0.9, where 1 is the maximum); details: HepG2 Attagene TRANS GAL4 internal marker reporter
How it was run: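 Background-control readout: GAL4-UAS reporter transcript in transiently transfected HepG2 cells after 24 h compound exposure. Measured by RT-PCR, 6-FAM primer extension, HpaI digest and capillary electrophoresis; gain-of-signal fit versus DMSO.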

[9] = ATG_VDRE_CIS: Attagene CIS-FACTORIAL HepG2 Assay for human Vitamin D Receptor Element (VDRE) (AID 2282968); details: HepG2 VDRE cis-reporter transcription, actives raise or lower the signal
How it was run: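 Transient MRTU transfection of HepG2, 24 h compound exposure. Readout: reporter transcripts via RT-PCR and capillary electrophoresis, fluorescence. Bidirectional fit vs DMSO.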

[10] = target: Estrogen receptor (Homo sapiens) (UniProt P03372); assay: ATG_ERa_TRANS: Attagene TRANS-FACTORIAL HepG2 Assay for human Estrogen Receptor alpha (ERa) (AID 2282970; active = hit-call score of the fitted dose curve at least 0.9, where 1 is the maximum); details: HepG2 Attagene TRANS ERa GAL4 reporter, mRNA
Sequence of Estrogen receptor (Homo sapiens) (P03372 whole entry, looked up, the tested form may be a part): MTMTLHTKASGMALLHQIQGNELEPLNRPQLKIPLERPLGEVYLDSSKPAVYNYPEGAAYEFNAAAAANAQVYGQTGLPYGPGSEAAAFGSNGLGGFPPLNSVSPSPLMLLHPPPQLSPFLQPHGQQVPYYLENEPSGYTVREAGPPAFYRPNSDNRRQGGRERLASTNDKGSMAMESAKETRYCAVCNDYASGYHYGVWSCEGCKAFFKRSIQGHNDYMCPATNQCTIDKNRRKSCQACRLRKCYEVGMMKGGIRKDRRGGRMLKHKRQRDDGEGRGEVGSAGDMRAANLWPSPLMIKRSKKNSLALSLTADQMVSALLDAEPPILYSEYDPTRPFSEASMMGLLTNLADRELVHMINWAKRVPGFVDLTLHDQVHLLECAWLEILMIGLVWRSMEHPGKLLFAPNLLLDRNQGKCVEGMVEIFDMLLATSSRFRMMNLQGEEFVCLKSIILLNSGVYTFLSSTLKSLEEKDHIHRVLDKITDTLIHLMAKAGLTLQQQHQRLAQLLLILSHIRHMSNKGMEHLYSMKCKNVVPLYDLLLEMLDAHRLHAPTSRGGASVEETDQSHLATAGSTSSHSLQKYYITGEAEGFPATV
How it was run: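 Gal4-fusion ERa transactivation, measured as reporter transcript level in transiently transfected HepG2 cells. Exposure 24 h; RT-PCR plus capillary electrophoresis with fluorescence detection.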

Measured: AC50

CCCCCCCC(=O)OCC(O)CO (stereo not drawn)
inactive: [1] | [2] | [3] | [4] | [5] | [6]

C[Si]1(C)O[Si](C)(C)O[Si](C)(C)O1
not listed: [8] | [9] | [10]
inactive: all other assays above

Cc1ccc(-c2ccccc2)cc1
inactive: [1] | [2] | [3] | [5]

C=CC(C)C#N (stereo not drawn)
inactive: [1] | [2] | [3] | [5]

CC(=O)O[C@H]1C[C@@H]2CC[C@@]1(C)C2(C)C
inactive: [1] | [2] | [3] | [5] | [6] | [8]

C1CCCCC1
inactive: [1] | [2] | [3] | [4] | [5]

CCC(C)=O
inactive: [1] | [2] | [9] | [8] | [7]

CCc1ccc(O)c(OC)c1
inactive: [1] | [2] | [3] | [5] | [6]

O=C(CS)OCCOC(=O)CS
active: [1] 62.2 µM
inactive: [2] | [9] | [8]

CC(C)C[C@H](NC(=O)OCC1c2ccccc2-c2ccccc21)C(=O)O
inactive: [1] | [2] | [3] | [5] | [6] | [8]

CC1(C)O[C@@H]2C[C@H]3[C@@H]4CCC5=CC(=O)C=C[C@]5(C)[C@@]4(F)[C@@H](O)C[C@]3(C)[C@]2(C(=O)CO)O1
inactive: [1] | [2] | [9] | [6]

COc1ccc(N=Nc2cc(C)c(N=Nc3ccc(S(=O)(=O)O)cc3)cc2OC)cc1
inactive: [1] | [3] | [5]
active: [2] 172 µM

Cc1ncc([N+](=O)[O-])n1CCO
inactive: [1] | [2] | [3] | [4] | [5] | [7]

C/C=C(\C)C(=O)OCCc1ccccc1
inactive: [1] | [2] | [3] | [6] | [7]

CCCCCCC(C)(C)S
inactive: [1] | [2] | [3] | [5] | [8]

O=P(O)(O)O
inactive: [1] | [2] | [9] | [8]

C=C1C[C@]23C[C@@]1(O)CC[C@H]2[C@@]12C=C[C@H](O)[C@@](C)(C(=O)O1)[C@H]2[C@@H]3C(=O)O
inactive: [1] | [2] | [9] | [5] | [7]

CC1=CC[C@@]23C[C@@H]1C(C)(C)[C@@H]2CC[C@H]3C
inactive: [1] | [2] | [3] | [5]

CC(C)CCCCCCCCCCCCCCC(=O)O
inactive: [1] | [5]
active: [2] 177 µM

IC(I)I
inactive: [1] | [2] | [4] | [6] | [7]

CC(C)CCOC(=O)c1ccccc1
inactive: [1] | [2] | [5] | [6] | [8]

OCCc1ccccc1
inactive: [1] | [2] | [5]

O=C(O)c1cccnc1C(=O)O
inactive: [1] | [2] | [5] | [6]

CCO/C=C1\N=C(c2ccccc2)OC1=O
inactive: [1] | [2] | [5] | [6]

C=C(C#N)C(=O)OCC
inactive: [1] | [2] | [5] | [6]

CC(=O)CC(=O)Nc1ccc(C)cc1C
inactive: [1] | [2] | [5] | [6] | [8]

CC(C)(C)c1ccc(C(=O)O)cc1
inactive: [1] | [2] | [5] | [6]

O=CN1CCOCC1
inactive: [1] | [2] | [10] | [5]

Cc1[nH]c(=O)c(C#N)cc1-c1ccncc1
inactive: [1] | [2] | [10] | [5]

CCc1cc(C(C)(C)C)c(O)c(C(C)(C)C)c1
inactive: [1] | [2] | [5] | [6]

C[C@@H]1CCN(C(=O)[C@H](CCCN=C(N)N)NS(=O)(=O)c2cccc3c2NC[C@H](C)C3)[C@@H](C(=O)O)C1
inactive: [1] | [2] | [4] | [5]

CCC1CCCCC1
inactive: [1] | [2] | [4] | [5] | [6]

CCOc1ccc(NC(=O)CC(C)O)cc1 (stereo not drawn)
active: [2] 0.0975 µM
inactive: [1] | [5] | [6]

O=C1CCCC=CCCCCCCCCCC1
inactive: [1] | [2]
active: [5] 55.6 µM

COC(=O)Nc1ccc(Cl)c(Cl)c1
inactive: [1] | [2]
active: [5] 26.7 µM

Nc1ccccc1[N+](=O)[O-]
inactive: [1] | [2] | [4] | [5] | [6]

OCc1ccc(Cl)cc1Cl
inactive: [1] | [2] | [5] | [8]

COc1cc([C@@H]2c3cc4c(cc3[C@@H](O[C@@H]3O[C@@H]5CO[C@@H](C)O[C@H]5[C@H](O)[C@H]3O)[C@H]3COC(=O)[C@H]23)OCO4)cc(OC)c1O
inactive: [1] | [2] | [5] | [6] | [7]

CC(C=O)Cc1ccc(C(C)(C)C)cc1 (stereo not drawn)
inactive: [1] | [2] | [5]

CC/C=C\CCOC(=O)CC
inactive: [1] | [2] | [5] | [6]

CCCCCCCCSCCO
inactive: [1] | [2] | [5]

CC(=O)c1ccccn1
inactive: [1] | [2] | [5]

CC(C)NCC(O)COc1ccc(CC(N)=O)cc1 (stereo not drawn)
inactive: [1] | [2] | [10] | [5] | [8]

CCCCOC(=O)CCCCCCCC(=O)OCCCC
inactive: [1] | [2] | [4] | [5] | [7]

CC(=O)OCCCc1ccccc1
inactive: [1] | [2] | [4] | [5] | [6] | [7]

C[N+](C)(C)CCCCCC[N+](C)(C)C
inactive: [1] | [2] | [5] | [6]

NC(=S)NNC(N)=S
inactive: [1] | [2] | [5] | [6]

Cc1ccc(S(N)(=O)=O)cc1
inactive: [1] | [2] | [5] | [8]

CCCN(CCC)S(=O)(=O)c1ccc(C(=O)O)cc1
inactive: [1] | [2] | [4] | [5] | [6] | [7]

Brc1ccc(Br)c(Br)c1
inactive: [1] | [2] | [10] | [6]

CC1CCC(C(C)C)C(O)C1 (stereo not drawn)
inactive: [1] | [2] | [5]

C=C(C)C(=O)OCC(CC)(COC(=O)C(=C)C)COC(=O)C(=C)C
inactive: [1] | [2] | [5] | [8]

Cc1ncc[nH]1
inactive: [1] | [2] | [5] | [6]

CCCC(C)=O
inactive: [1] | [2] | [5]

CCOC(=O)CCc1ccccc1
inactive: [1] | [2] | [5] | [6] | [8]

CCOC(=O)C(C#N)=C(c1ccccc1)c1ccccc1
inactive: [1] | [2] | [5]

O=C(Nc1ccc([N+](=O)[O-])cc1)Nc1ccc([N+](=O)[O-])cc1 (tested in a mixture with another compound)
inactive: [1] | [2] | [5]

CCNCCO
inactive: [1] | [9] | [5]

Nc1ccc2c(O)cc(S(=O)(=O)O)cc2c1
inactive: [1] | [3] | [5]

CC(=O)C(C)O (stereo not drawn)
inactive: [1] | [9] | [5] | [8]

COc1cc(Cl)c(OC)cc1N
inactive: [1] | [9] | [5] | [6] | [8]

COCCOCCOCCO
inactive: [1] | [9] | [4] | [5] | [6] | [8]

c1ccc2[nH]cnc2c1
inactive: [1] | [9] | [5] | [6] | [8]

NCCNc1cccc2ccccc12
inactive: [1] | [3]
active: [5] 161 µM

COc1cc(CCC(C)=O)ccc1O
inactive: [1] | [9] | [5] | [7]

CCc1cc(Cc2cc(CC)cc(C(C)(C)C)c2O)c(O)c(C(C)(C)C)c1
active: [5] 16.9 µM
inactive: [1] | [7]
